The panel holds about 83,000 compounds, 20% with a hit somewhere; the sample as a whole holds those more often.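 Assay: single dose, 48 h. Readout: percent growth (0 = no net growth; negative = cell death). Active: <10.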 Active and inactive are the calls of the source.
What follows are compounds tested on COLO 205 colon (assay: NCI-60 one-dose screen, 48 h (100 = growth as untreated, 0 = no growth, -100 = all killed)). Conditions: 10 µM.
With `COc1cc2cc(C(=O)N3C[C@@H](CCl)c4c3cc(OC(=O)N3CCN(C)[C@@H]5CSSC[C@H]53)c3ccccc43)[nH]c2c(OC)c1OC` the growth was -59.2% (active). `CC1=C(CCC=O)C2=C(C)C3(CC3)[C@@](C)(O)C(=O)C2=C1` was tested, and the growth was -71.4% (active). With `O=C(/C=C/c1ccc(Cl)cc1)c1nc2ccccc2n1Cc1ccc(F)cc1` the growth was 71.9% (inactive). With `CC[C@]12C=CCN3CC[C@@]4(c5ccc(OC)cc5N(C)[C@H]4[C@@](O)(C(=O)OC)[C@@H]1OC(=O)CCC[P+](C1CCCCC1)(C1CCCCC1)C1CCCCC1)[C@@H]32` the growth was -63.6% (active). With `CC1=C2C(=C[C@@](C)(COP(=O)(Oc3ccccc3)Oc3ccccc3)[C@@H]2O)C(=O)[C@@](C)(O)C12CC2` the growth was -95.8% (active). `CC(C)C[C@H](NC(=O)CNC(=O)C[C@H]1O[C@@H]2OC3(C)CC[C@H]4[C@H](C)CC[C@@H]([C@H]1C)[C@@]24OO3)B(O)O` was tested, and the growth was 17.8% (inactive). `C[C@H]1[C@@H](Oc2ccc(-c3cn(-c4ccnc5cc(Cl)ccc45)nn3)cc2)O[C@@H]2OC3(C)CC[C@H]4[C@H](C)CC[C@@H]1[C@@]24OO3` was tested, and the growth was -50% (active). With `C[C@H]1[C@H](OC(=O)CCC(=O)N(CCCc2cn(-c3ccc([N+](=O)[O-])cc3)nn2)CCNc2ccnc3cc(Cl)ccc23)O[C@@H]2OC3(C)CC[C@H]4[C@H](C)CC[C@@H]1[C@@]24OO3` the growth was 20.1% (inactive). With `COc1cc2cc(C(=O)N3C[C@@H](CCl)c4c3cc(OC(=O)N3CCN(C)[C@@H]5CSSC[C@@H]53)c3ccccc43)[nH]c2c(OC)c1OC` the growth was -55.6% (active). In the case of `COc1cc2cc(C(=O)N3C[C@@H](CCl)c4c3cc(OC(=O)N3CCN(C(=O)CCC(=O)N5CCN(C)CC5)[C@@H]5CSSC[C@@H]53)c3ccccc43)[nH]c2c(OC)c1OC`, the growth is reported as -65.6% (active). `O=C([Se]C1C=CCCC1)c1ccc(C(=O)[Se]C2C=CCCC2)s1` (configuration not stated) was tested, and the growth was -95.7% (active). For `O=C(/C=C/c1cccc(Br)c1)c1nc2ccccc2n1Cc1ccc(F)cc1`, the growth was 79.3% (inactive). For `C=CC[Se]C(=O)c1cncc(C(=O)[Se]CC=C)c1`, the growth was -47.3% (active). For `COc1ccc(OC)c(/C=C/C(=O)c2nc3ccccc3n2Cc2ccc(F)cc2)c1`, the growth was -58.3% (active). For `CC[C@]12C=CCN3CC[C@@]4(c5ccc(OC)cc5N(C)[C@H]4[C@@](O)(C(=O)OC)[C@@H]1OC(=O)CCCC[P+](c1ccc(C)cc1)(c1ccc(C)cc1)c1ccc(C)cc1)[C@@H]32`, the growth was -64.1% (active). With `CC1=C(CCC=NNC(N)=O)C2=C(C)C3(CC3)[C@@](C)(O)C(=O)C2=C1` the growth was -91.4% (active). For `Cc1ccc2[nH]c(=S)n(-c3ccc(F)cc3)c(=O)c2c1`, the growth was 134% (inactive). In the case of `CC1=C(COCCOC(=O)c2ccc(S(=O)(=O)F)cc2)C2=C(C)C3(CC3)[C@@](C)(O)C(=O)C2=C1`, the growth is reported as -73% (active). In the case of `COC(=O)CCn1c(-c2ccc(-n3cc(-c4ccc(O[C@H]5O[C@@H]6OC7(C)CC[C@H]8[C@H](C)CC[C@@H]([C@H]5C)[C@@]68OO7)cc4)nn3)cc2)nc2ccccc21`, the growth is reported as -26.6% (active). In the case of `CCC[Se]C(=O)c1ccc(C(=O)[Se]CCC)s1`, the growth is reported as -85.7% (active). `C[C@H]1[C@@H](CC(=O)N[C@@H](Cc2coc3ccccc23)B(O)O)O[C@@H]2OC3(C)CC[C@H]4[C@H](C)CC[C@@H]1[C@@]24OO3` was tested, and the growth was -49.2% (active). With `O=C(/C=C/c1ccco1)c1nc2ccccc2n1Cc1ccc(F)cc1` the growth was 81.9% (inactive). For `C[C@H]1[C@H](OC(=O)CCC(=O)N(CCCc2cn(-c3ccc(C#N)cc3)nn2)CCNc2ccnc3cc(Cl)ccc23)O[C@@H]2OC3(C)CC[C@H]4[C@H](C)CC[C@@H]1[C@@]24OO3`, the growth was 14.5% (inactive).

These compounds were tested on DU-145 prostate in the same assay as above. Conditions: 10 µM.
With `COc1cc2cc(C(=O)N3C[C@@H](CCl)c4c3cc(OC(=O)N3CCN(C)[C@@H]5CSSC[C@H]53)c3ccccc43)[nH]c2c(OC)c1OC` the growth was 1.52% (active). In the case of `CC1=C(CCC=O)C2=C(C)C3(CC3)[C@@](C)(O)C(=O)C2=C1`, the growth is reported as -100% (active). `COC(=O)C[C@](O)(CCC(C)C)C(=O)O[C@@H]1C(OC)=C[C@]23CCCN2CCc2cc4c(cc2[C@H]13)OCO4` was tested, and the growth was -26.7% (active). For `O=C(/C=C/c1ccc(Cl)cc1)c1nc2ccccc2n1Cc1ccc(F)cc1`, the growth was 37.6% (inactive). In the case of `CC[C@]12C=CCN3CC[C@@]4(c5ccc(OC)cc5N(C)[C@H]4[C@@](O)(C(=O)OC)[C@@H]1OC(=O)CCC[P+](C1CCCCC1)(C1CCCCC1)C1CCCCC1)[C@@H]32`, the growth is reported as 15.7% (inactive). With `CC1=C2C(=C[C@@](C)(COP(=O)(Oc3ccccc3)Oc3ccccc3)[C@@H]2O)C(=O)[C@@](C)(O)C12CC2` the growth was -96.3% (active). In the case of `CC(=O)Oc1ccccc1C(=O)NC([Se])=NC1CCCCC1`, the growth is reported as 20% (inactive). In the case of `CCOP(=O)(CC(F)(F)C(F)(F)F)OCC`, the growth is reported as 14.9% (inactive). For `CC(C)C[C@H](NC(=O)CNC(=O)C[C@H]1O[C@@H]2OC3(C)CC[C@H]4[C@H](C)CC[C@@H]([C@H]1C)[C@@]24OO3)B(O)O`, the growth was 42.3% (inactive). In the case of `C[C@H]1[C@@H](Oc2ccc(-c3cn(-c4ccnc5cc(Cl)ccc45)nn3)cc2)O[C@@H]2OC3(C)CC[C@H]4[C@H](C)CC[C@@H]1[C@@]24OO3`, the growth is reported as 51.6% (inactive). With `C[C@H]1[C@H](OC(=O)CCC(=O)N(CCCc2cn(-c3ccc([N+](=O)[O-])cc3)nn2)CCNc2ccnc3cc(Cl)ccc23)O[C@@H]2OC3(C)CC[C@H]4[C@H](C)CC[C@@H]1[C@@]24OO3` the growth was 53.8% (inactive). For `COc1cc2cc(C(=O)N3C[C@@H](CCl)c4c3cc(OC(=O)N3CCN(C)[C@@H]5CSSC[C@@H]53)c3ccccc43)[nH]c2c(OC)c1OC`, the growth was -4.86% (active). In the case of `COc1cc2cc(C(=O)N3C[C@@H](CCl)c4c3cc(OC(=O)N3CCN(C(=O)CCC(=O)N5CCN(C)CC5)[C@@H]5CSSC[C@@H]53)c3ccccc43)[nH]c2c(OC)c1OC`, the growth is reported as -4.3% (active). `COC(=O)c1ccc(-n2cc(CCCN(CCNc3ccnc4cc(Cl)ccc34)C(=O)CCC(=O)O[C@@H]3O[C@@H]4OC5(C)CC[C@H]6[C@H](C)CC[C@@H]([C@H]3C)[C@@]46OO5)nn2)cc1` was tested, and the growth was 59.8% (inactive). With `O=C([Se]C1C=CCCC1)c1ccc(C(=O)[Se]C2C=CCCC2)s1` (configuration not stated) the growth was -3.45% (active). In the case of `O=C(/C=C/c1cccc(Br)c1)c1nc2ccccc2n1Cc1ccc(F)cc1`, the growth is reported as 30.2% (inactive). For `CC[C@]12C=CCN3CC[C@@]4(c5ccc(OC)cc5N(C)[C@H]4[C@@](O)(C(=O)OC)[C@@H]1OC(=O)CCC[P+](c1ccc(C)cc1)(c1ccc(C)cc1)c1ccc(C)cc1)[C@@H]32`, the growth was -78.5% (active). With `O=C(NC([Se])=NC1CCCCC1)c1ccccc1` the growth was 46.2% (inactive). For `O=C(/C=C/c1ccc(F)cc1)c1nc2ccccc2n1Cc1ccc(F)cc1`, the growth was 18.4% (inactive). `O=C(/C=C/c1ccccc1)c1nc2ccccc2n1Cc1ccc(Br)cc1` was tested, and the growth was -48.3% (active). With `C=CC[Se]C(=O)c1cncc(C(=O)[Se]CC=C)c1` the growth was 5.92% (active). For `COc1ccc(OC)c(/C=C/C(=O)c2nc3ccccc3n2Cc2ccc(F)cc2)c1`, the growth was 4.91% (active). In the case of `O=C(/C=C/c1ccc(F)cc1)c1nc2ccccc2n1Cc1ccc(Br)cc1`, the growth is reported as -42.2% (active). With `CC[C@]12C=CCN3CC[C@@]4(c5ccc(OC)cc5N(C)[C@H]4[C@@](O)(C(=O)OC)[C@@H]1OC(=O)CCCC[P+](c1ccc(C)cc1)(c1ccc(C)cc1)c1ccc(C)cc1)[C@@H]32` the growth was -84.5% (active). For `CC(C)N=C([Se])NC(=O)c1cccs1`, the growth was -14.3% (active). For `CC1=C(CCC=NNC(N)=O)C2=C(C)C3(CC3)[C@@](C)(O)C(=O)C2=C1`, the growth was -29.2% (active). In the case of `Cc1ccc2[nH]c(=S)n(-c3ccc(F)cc3)c(=O)c2c1`, the growth is reported as 110% (inactive). In the case of `C#CC[Se]C(=O)c1ccc2n[se]nc2c1`, the growth is reported as 71.8% (inactive). With `CC1=C(COCCOC(=O)c2ccc(S(=O)(=O)F)cc2)C2=C(C)C3(CC3)[C@@](C)(O)C(=O)C2=C1` the growth was -3.95% (active). `CC12CCC3(CCC(=O)NCCCNc4ccnc5cc(Cl)ccc45)[C@@](C)(OO[C@]3(C)O1)O2` was tested, and the growth was 38.2% (inactive). With `O=C(/C=C/c1ccc(Br)cc1)c1nc2ccccc2n1Cc1ccc(Br)cc1` the growth was 17.9% (inactive). With `COC(=O)CCn1c(-c2ccc(-n3cc(-c4ccc(O[C@H]5O[C@@H]6OC7(C)CC[C@H]8[C@H](C)CC[C@@H]([C@H]5C)[C@@]68OO7)cc4)nn3)cc2)nc2ccccc21` the growth was 34% (inactive). With `CC1=C(C=O)C2=C(C)C3(CC3)[C@@](C)(O)C(=O)C2=C1` the growth was 8.41% (active). In the case of `N#C[Se]CC(=O)Nc1cccc(C(F)(F)F)c1`, the growth is reported as -13% (active). `CCC[Se]C(=O)c1ccc(C(=O)[Se]CCC)s1` was tested, and the growth was 9.92% (active). With `C[C@H]1[C@@H](CC(=O)N[C@@H](Cc2coc3ccccc23)B(O)O)O[C@@H]2OC3(C)CC[C@H]4[C@H](C)CC[C@@H]1[C@@]24OO3` the growth was 21.6% (inactive). `O=C(/C=C/c1ccco1)c1nc2ccccc2n1Cc1ccc(F)cc1` was tested, and the growth was 56.6% (inactive). For `COC(=O)C[C@](O)(CCC(C)C)C(=O)O[C@H]1C(OC)=C[C@@]23CCCN2CCc2cc4c(cc2[C@@H]13)OCO4`, the growth was -24.1% (active). In the case of `C[C@H]1[C@H](OC(=O)CCC(=O)N(CCCc2cn(-c3ccc(C#N)cc3)nn2)CCNc2ccnc3cc(Cl)ccc23)O[C@@H]2OC3(C)CC[C@H]4[C@H](C)CC[C@@H]1[C@@]24OO3`, the growth is reported as 69.3% (inactive).
